From PubChem BioAssay
In the library only some 19% were active in any assay of this set; here they are far more common.
HepG2 tox: HepG2 cytotoxicity, counter-screen for TGF-b inhibitors | 0.76% of 410,000 active | Potency, µM (highest dose often 46.1 µM), inactives show top-dose activity change, negative = cytotoxicity, actives largely listed as cytotoxic | HepG2 CAGA-GFP viability, ATP luminescence, 18 h; note: potency is the fitted concentration of half-maximal effect
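CellTiter-Glo luminescence gave cytotoxicity after 18 hours at 37 degrees C. The cells were HepG2 CAGA-GFP in 1% FBS DMEM, stimulated with 500 pg/mL TGF-beta after compound addition. %Activity was normalised to no-cell wells (complete cell-killing) and DMSO (no toxicity), and curves were fitted and classified.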
IL1B secr inh: inhibitors of inflammasome signaling (IL-1 beta secretion); THP-1 LPS/ATP IL-1B secretion, AlphaLISA, 16 h; stronger effect = lower value; activity change, % at 57.5 µM; 4.7% of 360,000 active; AID 743279; in the data active = activity change below about -50%; inconclusive = mostly about -30% to -49%; note: % is set by controls: 0 for no effect and ±100 for the full control effect
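THP-1 cells pretreated 1 hr with compounds (up to 57.5 uM final), then stimulated with LPS (250 ng/mL final) plus ATP (1.25 mM final); secreted IL-1B measured by AlphaLISA after 16 hr, decreased signal indicating inhibition.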
ASM inhibitor: inhibitors of human secretory acid sphingomyelinase. placental ASM, HMU-PC fluorogenic substrate, 60 min. 0.006% of 340,000 active. Potency, µM (titrated, usually from 57.5 µM), for the others: top-dose activity change, negative = inhibition, actives largely listed as inhibitors. AID 504937; note: potency is the fitted concentration of half-maximal effect
Target sequence (P17405 47-631 limits assumed): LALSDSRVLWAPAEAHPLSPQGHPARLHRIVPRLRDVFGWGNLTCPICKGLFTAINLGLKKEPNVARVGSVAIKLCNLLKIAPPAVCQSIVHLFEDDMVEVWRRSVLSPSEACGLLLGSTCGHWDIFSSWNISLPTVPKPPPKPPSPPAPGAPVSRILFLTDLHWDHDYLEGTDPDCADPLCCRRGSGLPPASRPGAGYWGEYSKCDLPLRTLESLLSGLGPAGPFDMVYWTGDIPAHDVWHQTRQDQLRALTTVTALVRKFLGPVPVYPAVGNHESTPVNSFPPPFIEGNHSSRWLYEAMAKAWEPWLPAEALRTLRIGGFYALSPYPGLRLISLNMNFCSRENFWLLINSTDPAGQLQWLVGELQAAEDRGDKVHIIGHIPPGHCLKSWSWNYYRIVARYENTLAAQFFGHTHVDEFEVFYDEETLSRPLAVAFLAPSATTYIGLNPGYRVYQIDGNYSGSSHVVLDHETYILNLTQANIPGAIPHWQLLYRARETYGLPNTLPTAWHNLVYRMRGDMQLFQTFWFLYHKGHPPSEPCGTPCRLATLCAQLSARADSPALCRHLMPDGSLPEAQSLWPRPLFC
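Fluorescence read-out (Ex 386 nm, Em 447 nm) after stopping the reaction at pH 10. Enzyme: ASM from human placenta; substrate HMU-PC0, 9 uM final; 60 min, 37 °C. Compound preincubation 10 min, ambient temperature.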
TGFb SMAD3 inh: inhibitors of TGF-b signaling; Potency, µM (series often up to 46.1 µM), for the others: at the top dose activity, negative = inhibition, usual class: inhibitors; HepG2 CAGA-GFP TGF-b/SMAD3 reporter, GFP fluorescence, 18 h; TGF-beta stimulated, 500 pg/mL final; AID 588855; 1.2% of 410,000 active; note: potency is the fitted concentration of half-maximal effect; % is set by controls: 0 for no effect and ±100 for the full control effect; nearly all actives have a fitted effect of over 65% in size
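GFP signal (ex488/em500-530) from TGF-beta-stimulated HEPG2 CAGA-GFP cells, 500 pg/mL final, 18 h at 37 degrees C in DMEM plus 1% FBS, normalized to unstimulated and DMSO-stimulated controls.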
DT40 TDP1 no CPT: qHTS for Inhibitors of human tyrosyl-DNA phosphodiesterase 1 (TDP1): qHTS in cells in absence of CPT. AID 686978, 2013. DT40 Tdp1-/- hTDP1 cells, no CPT, ATP luminescence, 48 h. Potency, µM (highest dose often 46.2 µM), for inactives: at the top dose activity change, negative = growth inhibition, actives largely listed as inhibitors. 15% of 420,000 active; note: potency is the fitted concentration of half-maximal effect; % is set by controls: 0 for no effect and ±100 for the full control effect; nearly all actives have a fitted effect of over 55% in size
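Cells were dispensed at 400 per well, compounds added by pin tool, plates incubated ≥48 hr at 37 °C, then CellTiter-Glo added for 30 min at room temperature before luminescence reading. Line: DT40 Tdp1-/- complemented with hTDP1; camptothecin omitted.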
TDP1 cell CPT: DT40-hTDP1 cell growth loss with CPT; chicken DT40 Tdp1-/-;hTDP1 cells + 20 nM CPT, ATP luminescence, 48 h; Potency, µM (series often up to 46.2 µM), for the others: top-dose activity change, negative = growth inhibition, most hits filed as inhibitors; 12% of 420,000 active; AID 686979; note: potency is the fitted concentration of half-maximal effect; % is set by controls: 0 for no effect and ±100 for the full control effect; nearly all actives have a fitted effect of over 55% in size
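Chicken DT40 Tdp1-/- cells complemented with human TDP1, 400 cells/well, exposed to compounds plus 20 nM camptothecin for at least 48 h at 37 C; viability read as ATP content by CellTiter-Glo luminescence.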
* hit, by the source's call; u = inconclusive; x = no result given; ! = a repeat was not active. Unless noted, calls come from the whole dose curve; as a rule, active = well fitted curve in the direction sought with a large enough effect; inconclusive = small, poorly fitted or top-dose-only effect, or another doubt; inactive = no such curve, though single readings can be large; an effect the other way counts as inactive or inconclusive.

SMILES	HepG2 tox	IL1B secr inh	ASM inhibitor	TGFb SMAD3 inh	DT40 TDP1 no CPT	TDP1 cell CPT
O=C1CC[C@@]23/C=C/C(=O)NCCCCNCCCNC(=O)/C=C/c4ccc(c2c4)OC3C1 (stereo not given in full)	x	x	x	x	-2.5%	9.9%
COC(=O)C(Cc1ccc(O)cc1)NC(=O)NC12CC3CC(CC(C3)C1)C2 (stereo not given)	-2.7%	-62.8*	0.8%	-20.6%	u	-32.6%
COc1cc(SC)ccc1C(=O)NCCc1c[nH]c2ccccc12	-5.4%	-64.7*	-8.2%	0.7%	u	u
CCOC(=O)c1c(NC(=O)COC(=O)CCNS(=O)(=O)c2ccccc2)sc(C(=O)N(C)C)c1C	-40.9%	-2.2	-0.7%	0.0%	u	-9.0%
C=C[C@@H]1c2cc(C)ccc2N(S(=O)(=O)c2ccc(C)cc2)[C@H](c2ccc(OC(C)=O)cc2)C1(C#N)C#N	6.31µM*!	13.3	2.9%	u	5.8µM*	4.61µM*
CN1CCN(c2ccnc(-c3ccc(N(C)C)cc3)n2)CC1	x	x	x	x	23.1µM*	23.1µM*
CCOc1ccccc1NC(=O)Cn1c(=O)n(Cc2cccs2)c(=O)c2cccnc21	-14.0%	x	x	1.4%	-5.7%	2.3%
Cc1cnc(NC(=O)C2CC(=O)N(c3ccc4c(c3)OCCO4)C2)s1 (stereo not given)	-21.3%	-57.2*	1.3%	u	-9.1%	-3.2%
CCc1nnc(NC(=O)c2nc(SCc3ccccc3C)ncc2Cl)s1	-15.0%	x	x	-9.7%	-9.7%	-16.1%
O=C(CSC1=Nc2ccccc2C2CC=NN12)Nc1ccc2c(c1)OCO2 (stereo not given)	-54.7%	u	-2.2%	u	23.1µM*	7.31µM*
Cc1cccc(N2CCN(C(=O)Cn3cnc4c3c(=O)n(C)c(=O)n4C)CC2)c1C	0.2%	34.5	-0.9%	-2.5%	18.4µM*	23.1µM*
Cc1ccc(C)c(NC(=O)c2cnn3ccccc23)c1	-1.6%	39.5	1.7%	u	11.6µM*	5.8µM*
O=C(Nc1cc(S(=O)(=O)N2CCCCC2)ccc1Cl)C1=NN(c2ccccc2)C(=O)CC1	0.6%	82.5	5.6%	5.7%	8.2µM*	u
Cn1c(SCC(=O)NC2CC2)nnc1-c1ccc(Cl)cc1	-3.1%	-3.2	-4.8%	2.7%	-4.1%	0.8%
Cc1ccc(NC(=O)c2ccc(NC(=O)CCS(=O)(=O)c3cccs3)cc2)cc1F	-12.5%	x	x	-19.7%	u	-24.3%
CCOC(=O)CCn1nc(C)c2c(C)n(-c3ccccc3)nc2c1=O	0.7%	x	x	x	-6.7%	3.5%
CC(C)(C)OC(=O)N1CCN(C(c2ccnc3ccccc23)c2nnnn2-c2ccc3c(c2)OCCO3)CC1 (stereo not given)	x	5.8	x	x	16.4µM*	u
CC1CCC(C(C)C)[C@H](OC(=O)c2ccccc2)C1 (stereo not given in full)	x	x	x	x	16.8%	7.2%
Cc1cccc(CSc2nc3cccnc3n2Cc2ccc(C(=O)NCc3ccco3)cc2)c1	-26.1%	x	x	u	u	u
COc1cccc(-c2ccc(-c3noc(-c4ccccc4Br)n3)c(OC)n2)c1	4.8%	x	x	29.6%	-24.3%	u
CCCOC(=O)N1CCN(/[N+]([O-])=N/Oc2ccc([N+](=O)[O-])cc2[N+](=O)[O-])CC1	-97.1%	x	x	7.08µM*	x	x
CCCN(CC1CC1)C(=S)Nc1ccc(Oc2ccccc2)cc1	-23.7%	28.6	-2.9%	u	16.4µM*	u
Cc1ccc(NC(=O)Cn2nc(C)c(S(=O)(=O)N(C)C)c2C)cc1	-4.2%	-14.8	-5.8%	-6.9%	-12.0%	-20.4%
NC(c1ccccc1)c1csc(Nc2ccc(C(=O)NCCO)cc2)n1 (stereo not given)	-16.8%	18.3	x	16.1%	u	u
Cc1ccc2[nH]c(CSc3nnc(NC(=O)c4ccccc4F)s3)cc(=O)c2c1	-1.4%	x	x	-2.5%	10.3µM*	10.3µM*
SMILES	HepG2 tox	IL1B secr inh	ASM inhibitor	TGFb SMAD3 inh	DT40 TDP1 no CPT	TDP1 cell CPT
CC(C)c1ccc(NC2CCCN(C(=O)c3ccccc3-c3ncc[nH]3)C2)cc1 (stereo not given)	-12.6%	9.0	2.9%	-26.9%	u	u
Cc1cccc(CN2CCN(CC(=O)NCCc3ccc(Cl)cc3)C2=O)c1	-24.5%	x	x	u	u	-13.0%
Cc1nc2c(C(=O)NCc3ccco3)cnn2c(C)c1Cc1ccc(F)cc1Cl	-11.9%	-0.3	-24.2%	-4.9%	u	11.2µM*
CCNC(=S)Nc1cccc(S(=O)(=O)Nc2ccccc2OC)c1	-4.3%	11.2	4.7%	-3.9%	23.1µM*	u
CCOC(=O)c1cc(-c2ccccc2)n(-c2cccc(C(=O)N(C)c3ccc(C)cc3)c2)c1C	16.6%	x	x	1.2%	8.2µM*	-80.0%
Cc1cc(NC(=O)CSc2nnc3c(C)cc4c(C)ccc(C)c4n23)no1	0.7%	35.3	0.9%	0.4%	1.46µM*	1.16µM*
Fc1cccc(/C=N/Nc2cc(N3CCOCC3)ncn2)c1	-55.5%	-53.2*	-1.1%	0.7%	-10.0%	-4.2%
CN1/C(=C\C(=O)C[n+]2cccc(C(N)=O)c2)C(C)(C)c2ccccc21	10.9%	11.8	-8.9%	4.3%	-15.1%	13.4%
CCc1ccc(NC(=O)C2CCCN(S(=O)(=O)c3c(C)noc3/C=C/N(C)C)C2)cc1 (stereo not given)	-13.2%	x	x	u	u	u
Cc1c(CN2CCc3c([nH]c4ccccc34)C2C2CCCCC2)cnn1C (stereo not given)	-7.8%	-7.0	11.4%	-16.5%	16.4µM*	-3.0%
COCCOc1cc(NC(=O)c2cccc(OC)c2)c(Cl)cc1Cl	-7.8%	2.8	-2.3%	u	u	-6.6%
CSc1nnc(NC(=O)c2nc(S(=O)(=O)Cc3ccccc3)ncc2Cl)s1	-157.5%	-100.5*	-3.3%	u	16.4µM*	11.6µM*
Cc1ccc(-n2ncc3c(NNC(=O)c4ccco4)ncnc32)c(C)c1	-9.9%	1.0	6.3%	-26.1%	-10.8%	0.4%
O=C(Nc1cc(N2CCOCC2)ncn1)c1ccc(F)cc1	-26.7%	-20.2	-5.6%	-9.0%	5.8µM*	-13.1%
